Screens (PubChem BioAssay)
A selection: hits, their analogues and other compounds. The true share with any hit is near 3.3%.
HCV inh: HCV inhibition; Huh7.5.1 HCVcc-Cre infection, luciferase reporter, 44 h; Potency, µM (series often up to 41.8 µM), hits mostly inhibitors; actives 3.4% (n = 340,000); AID 651820; active = well fitted inhibition curve with a large enough effect; inconclusive = small, poorly fitted or top-dose-only effect, or another doubt; inactive = no such curve, though single readings can be large or run the other way
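Antiviral activity was scored by luciferase reporter output from cells infected with HCVcc-Cre (~0.5 moi) in presence of compound, 44 h infection period, cells seeded 1,000/well 4 h prior.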
VACV mCherry inh: vaccinia inhibition (mCherry reporter) | Vaccinia virus mCherry reporter infection, fluorescence | Potency, µM (series often up to 36.5 µM), most hits filed as inhibitors | actives 0.63% (n = 310,000); calls by dose curve; tested in A549 cells; also: nearly all actives have a fitted effect of over 35% in size
Vaccinia Venus: vaccinia inhibition (Venus reporter). Vaccinia virus Venus reporter expression, fluorescence. actives 0.46% (n = 330,000). Potency, µM (titrated, usually from 36.5 µM), hits mostly inhibitors. AID 720580; calls by dose curve; tested in A549 cells; also: nearly all actives have a fitted effect of over 30% in size
Numbers stand for hits; n = inactive; u = inconclusive; x = no result given; [ ] = another dose, or the depositor's remark.

SMILES	HCV inh	VACV mCherry inh	Vaccinia Venus
COc1ccc(OCCCC(=O)Nc2nc(-c3ccccn3)cs2)cc1	u	u	n
Cc1ccc(NC(=O)Nc2cccn(Cc3c(F)cccc3Cl)c2=O)cc1	11.2µM	x	x
CCC(=O)N(CC)c1nc(-c2cc(OC)ccc2OC)cs1	u	n	n
CCOc1ccccc1/C=N/Nc1nc(C)cc(=O)[nH]1	n	x	x
OC(CON=C1c2ccccc2-c2ccccc21)CN1CCNCC1 (stereo not drawn)	2.51µM	u	u
CCOc1ccccc1NC(=O)CN1C(=O)C(C)SC(C)C1=O (stereo not drawn)	n	n	n
Cc1cc(OCC(=O)N(Cc2ccc(N(C)C)cc2)CC2CCCO2)ccc1Cl (stereo not drawn)	x	n	n
COc1ccc(CNC(=O)c2c(Nc3ccccc3C)sc(C(=O)c3ccccc3)c2N)cc1	x	u	n
O=C(c1ccccc1)c1ccc(OCCCCN2CCCCC2)cc1	n	n	u
Cc1ccc(S(=O)(=O)N2CCCCC2)cc1NC(=O)CN1CCCC1c1cccs1 (stereo not drawn)	x	n	n
Cc1ccc(C(=O)Nc2cccc(-c3ccc(N4CCOCC4)nn3)c2)cc1C	u	n	n
Cc1cc(C(=O)CSc2nnnn2C)c(C)n1-c1ccc2c(c1)OCCO2	n	x	x
Cc1cc(F)ccc1-c1cc(C(=O)NC2CCCCC2)[nH]n1	x	n	n
Cc1cccc(-c2nnc(SCC(=O)NC3CCCCC3)o2)c1	x	n	n
COc1ccc(S(=O)(=O)n2nc(-c3ccc(Cl)cc3)cc2N)cc1OC	u	n	n
Cc1cc(C)nc(SCc2ccc(C(=O)N/N=C/c3ccc(C(=O)O)cc3)cc2)n1	n	n	n
Cc1cc(S(=O)(=O)NCc2nc(N3CCCC3)c3cc(Cl)ccc3n2)c(C)s1	x	n	n
COc1ccc(C2CC(=O)c3c(C)nc(N4CCN(Cc5ccccc5)CC4)nc3C2)cc1OC (stereo not drawn)	3.55µM	x	x
COc1ccc(-c2cc(C3CCN(c4ccc(C(C)=O)cc4[N+](=O)[O-])CC3)[nH]n2)cc1	11µM	x	x
O=C(Cc1ccccc1[N+](=O)[O-])NCCCc1ccccc1	n	n	n
O=C1CCCN2N=C(SCC(=O)Nc3cccc(Cl)c3)SC2=N1	u	n	n
NC(=O)C1CCCN(Cc2ccc3c(c2)CN(Cc2cn[nH]c2-c2ccc(F)cc2)CCO3)C1 (stereo not drawn)	x	n	n
COc1ccccc1C(=O)Nc1cc(Cl)ccc1O	u	x	n
O=C1C2CC=CCC2C(=O)N1c1ccc(N2CCN(c3ccccn3)CC2)c([N+](=O)[O-])c1 (stereo not drawn)	n	n	n
Cc1cccc(C(=O)OCC(=O)c2ccc(CC(=O)N3CCOCC3)s2)c1C	n	x	x
SMILES	HCV inh	VACV mCherry inh	Vaccinia Venus
COc1ccc(CCNc2ccc(C(CC(N)=O)NC(=O)Cc3cccc4ccccc34)cc2[N+](=O)[O-])cc1 (stereo not drawn)	n	u	13µM
COc1cccc(C2(CC(=O)N3CCCCC3CO)CC(=O)N(C)C2=O)c1 (stereo not drawn)	x	n	n
Cc1ccc(NC(=O)CSc2nc(=O)n(CCN3CCOCC3)c3c2CCC3)c(C)c1	x	n[7.34 µM]	n[7.34 µM]
CCOC(=O)C(=O)Nc1ccc(OCc2ccccc2)cc1	n	n	n
Cc1c(C(=O)N(C)C2CCOC2)sc2ncnc(NCC3(c4ccccc4)CCOCC3)c12 (stereo not drawn)	x	n	n
CCOc1ccc(NC(=O)c2c(C)nn(-c3ccc(F)cc3)c2-n2cccc2)cc1	x	n	n
CCCCCCCCCCOC(=O)Cn1c(COc2ccccc2)[n+](C)c2ccccc21	u	u	11µM
O=C(Nc1ccc(C(F)(F)F)cc1)C1(c2cccs2)CCOCC1	x	n	n
COc1ccc(-c2csc(Nc3ccccc3)n2)cc1	14µM	n	n
CCN(Cc1ccccc1)C(=O)CSc1nc(C)cc(C)c1C#N	10µM	n	n
Cc1nn2c(-c3cccc(NC(=O)c4ccccc4)c3)nnc2c2ccccc12	x	n	n
CCCCCNC(=O)CCCCCn1c(=O)[nH]c2ccsc2c1=O	x	n	n
CCOC(=O)c1cnc2c(ccc3ccccc32)c1NCCN(C)C	n	x	x
CCC(=O)N(CCCN(C)C)c1nc(-c2cc(OC)ccc2OC)cs1	5.6µM	x	x
CCOC(=O)C1=C(Cc2ccc(Cl)cc2)C(=O)c2ccccc2C1=O	11µM	n	n
Cc1ccc(-c2nnn(CC(=O)N(Cc3ccco3)C(C(=O)NC(C)(C)C)c3ccc(C)o3)n2)o1 (stereo not drawn)	11.2µM	u	u
c1ccc2c(c1)CCN(c1ncnc3nc[nH]c13)C2	n	n	n
C=CCOC(=O)/C(=C\c1cccc2ccccc12)NC(=O)c1ccccc1	7.9µM	n[1.46 µM]	n
CCOc1ccccc1C(=O)Nc1cc(Cl)ccc1O	7.1µM	u	u
COc1ccc(N(C(=O)CCl)C(C(=O)NCCc2ccccc2)c2cccs2)cc1 (stereo not drawn)	5.6µM	n	u
CN(C)c1ncnc2sc(-c3ccccc3)cc12	11µM	n	n
Cc1nn(-c2ccc(N3CCCC3)nn2)c(C)c1CCC(=O)Nc1ccc(F)c(Cl)c1	x	n	n
COC(=O)[C@@H]1CCCN1C(=O)c1cnn(-c2nccc(-c3cc(C)sc3C)n2)c1C1CC1	x	n	n
CCc1ccc(-n2c(SCC(=O)NC(C)CC)nc3n[nH]c(C)c3c2=N)cc1 (stereo not drawn)	x	n	n
CCOc1ccccc1NC(=S)Nc1ncccc1C	6.3µM	u	u
SMILES	HCV inh	VACV mCherry inh	Vaccinia Venus
Cn1c(=O)[nH]c(=O)c2c1nc(N1CCNCC1)n2Cc1ccccc1	n	n	n
Cc1ccc(Cl)cc1N1CCN(C(=O)c2c(C)oc3ncnc(N4CCOCC4)c23)CC1	x	n	n
CN(C)Cc1ccccc1-c1cncnc1NCc1cccnc1	x	n	n
Nc1ncnc2oc(-c3ccco3)c(-c3ccco3)c12	11µM	n	n
CCOC(=O)c1c(-c2ccc(F)cc2)csc1NC(=O)c1c(-c2ccccc2)noc1C	u	u	n
COc1cccc(/C=N/Nc2ccnc(=O)[nH]2)c1O	2.2µM	0.79µM	u
O=C(OCC(=O)c1c[nH]c2ccccc12)c1ccc([N+](=O)[O-])s1	u	u	n
CCCc1ccc(Oc2cn[nH]c2-c2ccc(O)c(C)c2O)cc1	12.6µM	n	n
CCOC(=O)C(=Cc1ccc(N(C)C)cc1)C(=O)c1ccccc1	x	n	n
COc1ccc(CNC(=O)C(=O)Nc2ccc(OC)cc2OC)cc1	x	n	n
CCN(CC)CCNC(=O)c1sc2nc3n(c(=O)c2c1C)CCCCC3	x	n	n
CCn1c(=O)c(C(=O)Nc2ccc(C)cc2C)c(O)c2ccccc21	10µM	n	n
COc1cccc(C(c2nnnn2Cc2ccco2)N2CCN(c3cccc(C)c3C)CC2)c1OC (stereo not drawn)	11µM	u	u
Cn1cc(CN2CCOc3ccc(C(O)C4CCCCC4)cc3C2)cn1 (stereo not drawn)	x	n	n
CCN1CCN(Cc2c(O)ccc3oc(C)c(C(=O)Nc4cccc(Cl)c4C)c23)CC1	x	n	n
CC(C)[C@H]1COCCS(=O)(=O)N1Cc1ccc(Cl)cc1	n	25µM	u
COc1ccc(-c2c(C#Cc3ccsc3)c3cc(-c4ccc5[nH]ccc5c4)ccc3n2C)cc1	n	n	n
COC(=O)c1ccc(C(=O)OC)c(NC(=O)C2CC(=O)N(C3CCCC3)C2)c1 (stereo not drawn)	u	n	n
Cc1ccc2nc(/C(C#N)=C\c3cc(C)n(-c4cccc([N+](=O)[O-])c4)c3C)[nH]c2c1	2.2µM	x	x
CSc1nc2ccc(Br)cc2[nH]1	n	n	n
COc1ccc(CC(=O)NO)cc1OC	x	n	n
